Compounds with a hit are over-represented: about 7.3% of the library has one in this group of screens.
HCMV inh = qHTS Assay for inhibitors of the human cytomegalovirus (HCMV); activity change, negative = inhibition, % at 57.5 µM; actives 4.5% (n = 410,000); HFF cells, HCMV-luciferase reporter, 72 h; stronger effect = lower value; in the data active = activity change below about -60%; inconclusive = no clear call, values can overlap the other calls; inactive = above about -39%
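Screen run at 2 compound doses on HFFs infected with reporter HCMV, MOI 1 PFU/cell. Luciferase activity from cell lysates at 72 h post infection gave inhibition relative to buffer-only and Salinomycin wells.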
AmpC inh detg = qHTS Inhibitors of AmpC Beta-Lactamase (assay with detergent). P00811. AmpC hydrolysis of nitrocefin, absorbance 480 nm, 0.01% Triton. Potency, µM (top dose mostly 114 µM), inactives show at the highest dose activity change, negative = inhibition, actives largely listed as inhibitors. actives 0.041% (n = 370,000). AID 485294, 2010;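 note: potency is the fitted concentration of half-maximal effect; 0% = no-compound wells and -100% = no-enzyme wells; nearly all actives have a fitted effect of over 25% in size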
Target sequence (P00811 whole entry, looked up): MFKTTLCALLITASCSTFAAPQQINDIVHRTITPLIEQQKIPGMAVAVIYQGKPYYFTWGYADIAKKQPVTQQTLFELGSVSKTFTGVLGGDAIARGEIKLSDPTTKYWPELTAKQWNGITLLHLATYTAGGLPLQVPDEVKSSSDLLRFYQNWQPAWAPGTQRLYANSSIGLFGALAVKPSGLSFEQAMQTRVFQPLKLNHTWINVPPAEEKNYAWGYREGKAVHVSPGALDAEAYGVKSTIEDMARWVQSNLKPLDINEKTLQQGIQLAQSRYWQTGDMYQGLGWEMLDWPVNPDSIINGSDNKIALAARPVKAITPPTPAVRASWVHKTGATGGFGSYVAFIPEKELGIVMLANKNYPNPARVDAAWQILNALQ
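AmpC (5.3 nM in the dispensed reagent) in 20 mM phosphate pH 7.0 with 0.01% (detergent screen) or 0.0001% Triton X-100 was preincubated with compounds for 15 min at room temperature. Nitrocefin was then added from an 800 uM solution, and hydrolysis was followed at 480 nm.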
HCV inhibitor = qHTS Assay for Inhibitors of Hepatitis C Virus (HCV); Potency, µM (top dose mostly 41.8 µM), inactives show at the highest dose activity change, negative = inhibition, most hits filed as inhibitors; AID 651820, 2012; Huh7.5.1 HCVcc-Cre infection, luciferase reporter, 44 h; actives 3.4% (n = 340,000); note: potency is the fitted concentration of half-maximal effect
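Reporter virus HCVcc-Cre (~0.5 moi) infects cells exposed to compound; seeding density 1,000 cells/well with 4 h settling beforehand. Luminescence, 15 sec read, taken 44 h post-infection following a 15 min RT substrate incubation.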
FMDV inh = High Throughput Screening for Foot and Mouth Disease Virus Antivirals; FMDV antiviral cell-based qHTS; actives 1.2% (n = 410,000); Potency, µM (titrated, usually from 57.9 µM), without a hit: at the top dose activity change, negative = inhibition, usual class: inhibitors; calls by dose curve; tested in HEK293T cells; note: read-out not given here; potency is the fitted concentration of half-maximal effect; nearly all actives have a fitted effect of over 45% in size
AmpC no deterg = qHTS Inhibitors of AmpC Beta-Lactamase (assay without detergent). P00811. AmpC nitrocefin hydrolysis, absorbance 480 nm, 0.0001% Triton. Potency, µM (titrated, usually from 57.1 µM), for inactives: top-dose activity change, negative = inhibition, hits mostly inhibitors. actives 0.52% (n = 330,000). AID 485341, 2010;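 note: potency is the fitted concentration of half-maximal effect; plate controls were no compound for no effect and no enzyme for full effect; nearly all actives have a fitted effect of over 20% in size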
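AmpC (5.3 nM in the dispensed reagent) in 20 mM phosphate pH 7.0 with 0.01% (detergent screen) or 0.0001% Triton X-100 was preincubated with compounds for 15 min at room temperature. Nitrocefin was then added from an 800 uM solution, and hydrolysis was followed at 480 nm.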
The depositor's hits bear a star; ? = inconclusive; . = not tested or not shown; ! = not confirmed by another sample; [ ] = dose if it differs, or a comment. Unless noted, calls come from the whole dose curve; as a rule, active = well fitted curve in the direction sought with a large enough effect; inconclusive = small, poorly fitted or top-dose-only effect, or another doubt; inactive = no such curve, though single readings can be large; an effect the other way counts as inactive or inconclusive. Unless noted, % is set by controls: 0 for no effect and ±100 for the full control effect.

SMILES	HCMV inh	AmpC inh detg	HCV inhibitor	FMDV inh	AmpC no deterg
Cn1c(N)c(S(=O)(=O)N2CCN(c3cccc(Cl)c3)CC2)c(=O)n(C)c1=O	17	2%	4%	-21%	0%
CCOC(=O)N1CCN(Cc2nc3cc(NC(=O)c4ccccc4Cl)ccc3n2C(C)C)CC1	-90*	-7%	.	?	.
CCOc1ccc(N2CC(C(=O)Nc3cccc(S(=O)(=O)N4CCOCC4)c3)CC2=O)cc1 (stereo not drawn)	-19	.	.	-6%	.
CCC(C(=O)Nc1c(C)cc(C)cc1C)n1c(=O)c(-c2ccccc2NC(C)=O)nc2ccccc21 (stereo not drawn)	-2	22%	.	-9%	.
CCOc1ccc(C(=O)NCCn2cc(SCC(=O)Nc3cc(C)on3)c3ccccc32)cc1	23	-5%	-28%	?	-19%
O=S(=O)(Nc1ccc(Cc2ccncc2)cc1)c1ccc(Cl)cc1	-65*	-2%	11µM*	-29%	-20%
Cc1ccc(C(CC(=O)NCC2(c3ccccc3)CCCC2)c2ccccc2)c(O)c1 (stereo not drawn)	-15	?	.	7.9µM*	.
COc1cc2c(cc1OC)C(C1C(=O)CCCC1=O)N(C(=O)CCl)CC2 (stereo not drawn)	-36	-6%	-6%	5%	-1%
COc1ccc(-c2nc(SCC(=O)NC(C)CCc3ccccc3)n[nH]2)cc1 (stereo not drawn)	-89*	-4%	.	?	.
OC1(c2cccnc2)CCN(Cc2ccc3c(c2)CN(Cc2ccsc2)CCO3)CC1	.	.	.	-11%	.
COc1cccc(CNc2nc3cc(-c4cnn(Cc5ccccc5)c4)sc3c(=O)n2C)c1	-82*	.	.	14µM*	.
CC(=O)Nc1ccc(S(=O)(=O)N2CCC(Oc3ccc(-n4cnnn4)cc3)CC2)cc1	-89*!	-7%	-6%	?	11%
COc1cccc(NC(=S)NN2CCN(C)CC2)c1	-4	?	-10%	-16%	-14%
CCCN(CCC)CCCNC(=O)C1CCCN(S(=O)(=O)c2cccc3nsnc23)C1 (stereo not drawn)	-8	2%	.	-6%	.
CCOCc1cnc(C)nc1NCC(=O)c1c(C)[nH]c2cc(C)ccc12	-101*	-7%	-13%	.	-16%
CN(c1ccc(F)cc1)S(=O)(=O)c1ccc(Cl)c(C(=O)Nc2ccncc2)c1	-65*	?	?	20µM*	-46%
O=c1c(C=Nc2ccc(Oc3ccccc3)cc2)c[nH]n1-c1cccc(Cl)n1	-65*	-8%	16%	-25%	-17%
CCCCc1c(Cc2ccccc2)ncn1CCc1ccccc1OC	-76*	.	.	?	.
O=C(CSCc1ccccc1Cl)NN=C1CCCCCC1	135	4%	23%	33%	0.22µM*
O=C(Nc1ccc(S(=O)(=O)N2CCOCC2)cc1)C1CCN(S(=O)(=O)c2ccc(F)cc2)CC1	-66*	?	?	0%	-24%
O=C(O[C@H]1CC[C@@]23CCCN2C(=O)CCC[C@H]3[C@H]1Cc1ccccc1)N1CCN(c2ccccc2)CC1	3	.	.	.	.
CN(C)CCCN(C(=O)c1ccc(C(=O)c2ccccc2)cc1)c1nc2c(F)cccc2s1	-29	3%	?	?	100%
CCc1cccc(CC)c1NC(=O)C1CCC(CNS(=O)(=O)c2cccc3nsnc23)CC1 (stereo not drawn)	18	1%	.	-27%	.
Cn1c(C(=O)NCCCN2CCCCCC2)cc2c(=O)n(C)c3ccccc3c21	40	?	-24%	-4%	11µM*
Brc1ccc(-c2cn3ccccc3n2)s1	-11	-4%	8.9µM*	-65%	-33%
SMILES	HCMV inh	AmpC inh detg	HCV inhibitor	FMDV inh	AmpC no deterg
Cc1ccc(Cn2ccsc2=NC(=O)COC(=O)c2ccc(NC(=O)CC#N)cc2)cc1	-7	-14%	?	25µM*	-41%
CCOc1ccc(CCNC(=O)CCSCc2cccc(Cl)c2)cc1OCC	10	9%	.	-2%	.
CN(C)CCCn1c(SCC(=O)N2c3ccccc3Sc3ccccc32)nc2ccccc2c1=O	-99*	-7%	13µM*	?	284%
CCc1ccccc1NC(=O)CN(C)C(=O)COC(=O)c1ccco1	6	.	14%	-23%	-12%
c1ccc(Cn2cnc3ccccc32)cc1	14	?	?	.	-11%
CCCCNC(=O)C1(C)CCCCN1C(=O)c1cncc(Br)c1 (stereo not drawn)	16	.	.	-12%	.
CN(C)c1ccc(/C=N/NC(=S)NCc2ccco2)cc1	-9	-8%	-4%	-8%	-34%
Cc1cc(Br)ccc1NC(=S)Nc1cccc([N+](=O)[O-])c1	-64*	0%	?	-23%	-37%
Cc1noc(/C=C/c2ccccc2F)c1S(=O)(=O)N1CCC(C(=O)NCc2ccco2)CC1	-13	0%	.	2%	.
COc1cc(OC)cc(-c2cc3c(Nc4cccc(O)c4)nccc3[nH]2)c1	25	.	.	.	.
O=Cc1cc2ccccc2nc1SCc1ccc(Cl)c(Cl)c1	-92*	?	7%	?	-13%
C=CCN1C[C@H](COC(=O)c2cccc(OC)c2)Oc2cccc(F)c2S1(=O)=O	-22	.	.	.	.
COCCCNCCCCOc1ccc(Br)cc1Cl	?	-8%	10µM*	-23%	9%
CCCS(=O)(=O)NC(=O)C1(C)CCN(C(=O)c2ccco2)C1 (stereo not drawn)	?	.	.	-19%	.
Cc1ccc(C(=O)CC(=O)c2ccc(C(C)(C)C)cc2)cc1	-4	5%	?	28%	-15%
O=S(=O)(c1ccccc1F)N1CCN(Cc2cc3c(cc2Br)OCCO3)CC1	-25	?	?	-6%	3%
CCCCCn1c2nc3ccccc3nc2c2c(=O)n(CC(C)C)cnc21	.	?	23%	-18%	-7%
CCOC(=O)c1ccc(NC(=S)N(CCCN2CCN(C)CC2)Cc2cccs2)cc1	8	-5%	?	9%	184%
Cc1ccc(S(=O)(=O)N2CCC(C(=O)Nc3ccc(C(C)C)cc3)CC2)cc1	4	-10%	11µM*	0%	-28%
COc1cccc(Nc2ccc(N3CCCCC3)cc2)c1OC	-99*	7%	.	26%	-2%
Cc1ccc(/C=c2\sc3n(c2=O)CN(c2ccc(Br)cc2)CN=3)o1	31	-20%	2%	-3%	-34%

Screening data as filed in PubChem BioAssay.
